# Laboratory results from PubChem BioAssay AID2521 (Sanford-Burnham Center for Chemical Genomics, 2010).
# Out of some 330,000 compounds screened, about 1,100 (0.33%) were called active. The full list was thinned out, with actives kept by preference. Unmarked numbers belong to inactive results.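 The calls were made as follows: active = inhibition above about 40% at 20 µM (limit read from the data); inactive = the rest.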
# Target: Apelin receptor (Homo sapiens) (UniProt P35414)
# Assay: blockade of apelin-induced APJ beta-arrestin recruitment – CHO-K1 cells, beta-arrestin complementation, luminescence, primary screen (AID 2521);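 also: cells challenged with 10 nM apelin-13 agonist together with compound; plate controls were apelin-13 plus DMSO wells for no effect and DMSO wells lacking apelin-13 for full effect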
# Details: at 20 µM, hits give high values
# Apelin receptor (Homo sapiens), sequence (P35414 whole entry, looked up): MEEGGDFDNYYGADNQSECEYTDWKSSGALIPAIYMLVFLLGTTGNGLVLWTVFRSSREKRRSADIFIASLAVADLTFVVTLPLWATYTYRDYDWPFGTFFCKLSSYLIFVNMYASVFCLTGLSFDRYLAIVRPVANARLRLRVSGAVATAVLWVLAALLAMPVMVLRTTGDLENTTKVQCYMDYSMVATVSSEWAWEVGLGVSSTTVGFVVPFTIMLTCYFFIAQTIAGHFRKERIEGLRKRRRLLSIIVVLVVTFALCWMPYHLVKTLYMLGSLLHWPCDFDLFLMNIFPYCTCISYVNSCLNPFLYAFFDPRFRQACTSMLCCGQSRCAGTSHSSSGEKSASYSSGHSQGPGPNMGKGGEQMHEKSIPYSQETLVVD
row,SMILES,inhibition
1,CC/C(=N\NC(=O)c1ccccc1O)c1c(O)n(Cc2ccccc2)c(=O)[nH]c1=O,-28%
2,COc1ccc(Br)cc1CNCCc1cccc(Cl)c1,17.7%
3,CCOC(=O)c1c(N)n(Cc2ccccc2)c2nc3ccccc3nc12,42.7% (active)
4,C=CC12CN(C)[C@@H]3C4CO[C@H](C[C@H]41)[C@]1(C(=O)Nc4ccccc41)[C@@H]32 (stereo not given in full),-19.7%
5,COc1cc(Cn2c(N)c(C(=O)NCc3ccco3)c3nc4ccccc4nc32)cc(OC)c1OC,34%
